# Compound activity as filed in PubChem.
# Compounds with a hit are over-represented: about 3.1% of the library has one in this group of screens.
# p53null 32C kill: p53 null cell cytotoxicity, permissive temperature; actives 0.62% (n = 55,000); Potency, µM (titrated, usually from 46.1 µM), most hits filed as cytotoxic; H1299-neo p53 null cells, ATP luminescence, 24 h, 32C; AID 903; further: nearly all actives have a fitted effect of over 55% in size
#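 Overnight 37C seeding (600 cells/well) of H1299-neo preceded a 24 hr, 32C exposure to compounds up to 46 uM. ATP levels, read by luminescence after 20 min at RT, indicated surviving cells.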
# S16 viability: cytotoxicity in S16 Pmp22-F2sN Schwann cells | S16 Pmp22-F2sN Schwann cells viability, CellTiter-Glo, 24 h | Potency, µM (doses to about 57.5 µM), usual class: cytotoxic | actives 0.48% (n = 43,000) | AID 1508642; further: nearly all actives have a fitted effect of over 65% in size
#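 Luminescence from CellTiter-Glo, read by CCD camera after a 15 min room-temperature incubation, served as the viability signal. Reporter Schwann cells (S16 Pmp22-F2sN) had been treated with pin-transferred compounds for 24 h at 37C.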
# p53null 39C tox: kills p53 null cells at the nonpermissive temperature | H1299 p53-null (neo) cells, 39C, ATPlite viability, 24 h | actives 0.97% (n = 55,000) | AID 904 | Potency, µM (doses to about 46.1 µM), actives largely listed as cytotoxic; further: nearly all actives have a fitted effect of over 50% in size
#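 Luminescent ATP signal reported cell survival after H1299 lines (neo, p53 null; or p53 A138V) received up to 46 uM compound and 24 hr incubation at 39C.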
# SKOV3 invasion: ovarian cancer metastasis inhibition, 3D TME model; SKOV3ip1-GFP adhesion/invasion on 3D omental model, fluorescence; Potency, µM (titrated, usually from 45.8 µM), usual class: inhibitors; actives 0.1% (n = 46,000); further: nearly all actives have a fitted effect of over 65% in size
#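 A 3D layer of primary human omental fibroblasts, mesothelial cells, fibronectin and collagen I, grown 48 hr, received SKOV3ip1-GFP cells in serum-free medium plus compounds at 0.36-46 umol/L. After 2 hr RT and 16 hr 37 C, fixed adherent GFP cells were counted; normalized to DMSO and tomatine.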
# PMP22 txn prim: modulates PMP22 transcription in S16 Schwann cells. S16 Pmp22-F2sN Schwann cells, FLuc/NLuc coincidence luminescence, 24 h. Potency, µM (titrated, usually from 57.5 µM), most hits filed as inhibitors. actives 2% (n = 43,000). AID 1508649; active means clear falling dose curves in both reporters; inconclusive means both reporters move, but less clearly or upward; inactive means either reporter flat; the % is the NLuc reporter signal
#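 Transcriptional readout in edited S16(c9) cells: two luciferases reported from the Pmp22 locus, measured in turn after 24 h compound incubation.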
# mTORC1 inh: reduces mTORC1 signaling in Tsc2 and p53 null MEF cells; AID 493208; Tsc2-/- p53-/- MEF, phospho-rpS6 immunofluorescence/PI, 24 h; actives 0.78% (n = 44,000); Potency, µM (top dose mostly 38.3 µM), hits mostly inhibitors; further: nearly all actives have a fitted effect of over 50% in size
#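 Read-out: phospho-S6 Alexa-488 intensity over PI intensity per well, scored as % active cells using thresholds from rapamycin (7.5 nM) and DMSO controls. Tsc2-/-, p53-/- MEFs exposed to compound for 24 h; PI cell count recorded as viability.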
# NLuc sat counter: inhibits NanoLuc at saturating substrate, PMP22 counter-screen; shares compounds with PMP22 txn prim; Secreted NLuc enzyme (filtered S16 cell medium), Nano-Glo luminescence; Potency, µM (titrated, usually from 57.5 µM), hits mostly inhibitors; actives 4% (n = 690); AID 1508638
# NLuc Km ctr: NanoLuc inhibition at Km substrate, PMP22 artifact check; shares compounds with PMP22 txn prim; secreted NLuc enzyme, coelenterazine luminescence, Km conditions; Potency, µM (titrated, usually from 57.5 µM), actives largely listed as inhibitors; actives 5% (n = 690); AID 1508639
# FLuc counter: firefly luciferase enzyme inhibition artifact for PMP22 screen; purified P. pyralis FLuc, luminescence, 10 min; shares compounds with PMP22 txn prim; Potency, µM (series often up to 57.5 µM), actives largely listed as inhibitors; 690 tested, under 10 active; AID 1508640
# Target sequence (P08659 whole entry, looked up): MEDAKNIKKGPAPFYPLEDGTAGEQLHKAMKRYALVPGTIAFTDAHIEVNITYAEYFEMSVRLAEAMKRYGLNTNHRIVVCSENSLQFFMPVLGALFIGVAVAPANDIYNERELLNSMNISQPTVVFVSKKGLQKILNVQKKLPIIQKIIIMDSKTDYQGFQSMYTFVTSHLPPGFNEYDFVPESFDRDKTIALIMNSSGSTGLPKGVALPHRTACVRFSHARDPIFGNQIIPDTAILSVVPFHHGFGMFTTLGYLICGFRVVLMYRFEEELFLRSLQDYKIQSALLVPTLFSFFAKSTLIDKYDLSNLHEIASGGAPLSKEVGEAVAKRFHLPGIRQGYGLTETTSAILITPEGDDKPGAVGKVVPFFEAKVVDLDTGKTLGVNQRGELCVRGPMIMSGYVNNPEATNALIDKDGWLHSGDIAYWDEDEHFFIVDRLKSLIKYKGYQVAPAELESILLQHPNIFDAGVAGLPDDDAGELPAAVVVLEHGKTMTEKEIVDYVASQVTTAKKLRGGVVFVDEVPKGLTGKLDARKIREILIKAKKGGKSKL
# S16 viab conf: confirmation of cytotoxicity in S16 Pmp22-F2sN Schwann cells (luciferase reporters placed in the Pmp22 gene) | Potency, µM (titrated, usually from 57.5 µM), usual class: cytotoxic | actives 7% (n = 690) | AID 1508641 | shares compounds with PMP22 txn prim | S16 Schwann cells viability, CellTiter-Glo ATP luminescence, 24 h
# PMP22 txn conf: PMP22 transcription modulation, confirmatory. actives 22% (n = 690). S16 Schwann cells Pmp22-F2sN, dual luciferase, 24 h. Potency, µM (titrated, usually from 57.5 µM), usual class: inhibitors. shares compounds with PMP22 txn prim; active means clear falling dose curves in both reporters; inconclusive means both reporters move, but less clearly or upward; inactive means either reporter flat; the % is the FLuc reporter signal
# PMP22 prot conf: rat PMP22 protein level modulation, confirmatory | AID 1508647 | shares compounds with PMP22 txn prim | Potency, µM (titrated, usually from 27.9 µM), actives largely listed as inhibitors | 95 tested, under 10 active | S16 Schwann cells Pmp22-HiBiT, luminescence, 48 h
# Hits are given with their value; . = inactive; ? = inconclusive; / = no result shown. Unless noted, the call rests on the fitted dose curve; in most records, active means well fitted curve in the direction sought with a large enough effect; inconclusive means small, poorly fitted or top-dose-only effect, or another doubt; inactive means no such curve, though single readings can be large; an effect the other way counts as inactive or inconclusive.
SMILES,p53null 32C kill,S16 viability,p53null 39C tox,SKOV3 invasion,PMP22 txn prim,mTORC1 inh,NLuc sat counter,NLuc Km ctr,FLuc counter,S16 viab conf,PMP22 txn conf,others
Cc1cccc(C(=O)Nc2sc3c(c2C(=O)Nc2ccccc2)CCC3)c1,.,.,.,.,.,.,/,/,/,/,/,
Cc1c(CCOc2ccc(C(=O)O)cc2)c2cc(Cl)ccc2n1C(c1ccccc1)c1ccccc1,/,/,/,.,/,/,/,/,/,/,/,
COc1ccc(C)cc1NC(=O)c1c(C(=O)Nc2cccc(C)c2C)sc2nc(C)cc(=O)n12,.,/,.,.,/,.,/,/,/,/,/,
CC(C)OCCCNC(=O)c1ccc(-n2c(-c3ccccc3)cc3c2CCCC3)cc1,.,.,.,.,13µM,.,.,.,.,.,?,
Oc1ccc(NCc2ccccc2OCc2ccccc2F)cc1,.,28µM,.,?,20µM,.,?,?,?,.,.,
CC(C)NC(=O)c1ccc(-n2c(-c3ccccc3)cc3c2CCCC3)cc1,.,?,.,.,14µM,?,.,.,.,?,.,
CCCCN(Cc1cc2ccccc2[nH]c1=O)C(=O)c1cccc(Cl)c1,.,.,.,.,20µM,.,?,?,.,?,.,
CCN(C(=O)c1c(O)c2c(Cl)cccc2n(C)c1=O)c1ccccc1,/,/,/,.,/,/,/,/,/,/,/,
COc1ccc2nc(NC(=O)c3nc(S(=O)(=O)Cc4ccc(C)cc4)ncc3Cl)sc2c1,.,28µM,?,?,7.3µM,?,.,.,.,.,.,
C=C1C(=CC=C2CCC[C@]3(C)[C@@H]([C@H](C)CCCC(C)(C)O)CC[C@@H]23)C[C@@H](O)C[C@@H]1O,/,/,/,.,/,/,/,/,/,/,/,
Cc1ccc([C@@H]2O[C@H](CO)[C@@H](O)[C@H](O)[C@@H]2O)cc1Cc1ccc(-c2ccc(F)cc2)s1,/,/,/,.,/,/,/,/,/,/,/,
CCCc1nnc(NC(=O)c2nc(SCC)ncc2Cl)s1,.,.,.,.,.,.,/,/,/,/,/,
CCCCCn1c(=O)[nH]c2cc(C(=O)Nc3cc(OC)cc(OC)c3)ccc2c1=O,.,.,.,.,?,.,/,/,/,/,/,
Cc1c(NS(C)(=O)=O)cccc1-c1nc2ccccc2s1,?,.,?,.,?,.,/,/,/,/,/,
CCOC(=O)c1cc2c(=O)n3ccccc3nc2n(Cc2ccco2)c1=NC(=O)c1cc(C)cc(C)c1,?,?,?,.,5.6µM,.,?,?,.,?,4.6µM,PMP22 prot conf=?
